Test results reported in the supplement of paper PMC13380429.

Test system: Vero E6 infected with SARS-CoV-2
Experiment: inhibition of SARS-CoV-2 cytopathic effect; higher = more antiviral protection, active = above 15
Conditions: 48 h

Measured: inhibition of SARS-CoV-2 cytopathic effect

N#Cc1ccc(C2CCCc3cncn32)cc1 (stereo not given) [fadrozole]
inactive: 1 nM 1.9% | 8.33 nM 0.56% | 100 nM -1.22% | 833.33 nM -4.4% | 10000 nM -0.19%

CCCCc1nc2cc(/C=C/C(=O)NO)ccc2n1CCN(CC)CC
inactive: 1 nM 2.32% | 8.33 nM -0.4% | 100 nM -5.57% | 833.33 nM -20.5% | 10000 nM -27.9%

Cc1cc(N2CCOCC2)cc2[nH]c(-c3c(NC[C@@H](O)c4cccc(Cl)c4)cc[nH]c3=O)nc12
inactive: 1 nM -1.74% | 8.33 nM -0.03% | 100 nM -2.39% | 833.33 nM -2.43% | 10000 nM -13.9%

COc1ccccc1Oc1c(NS(=O)(=O)c2ccc(C)cn2)nc(-c2ccncc2)nc1OC
inactive: 1 nM 1.47% | 8.33 nM 2.09% | 100 nM 1.19% | 833.33 nM 2.9% | 10000 nM -4.64%

CC1CC(OC(=O)C(O)c2ccccc2)CC(C)(C)C1 (stereo not given) [cyclandelate]
inactive: 1 nM -0.8% | 8.33 nM 0.54% | 100 nM -0.37% | 833.33 nM -0.91% | 10000 nM -1.81%

Cc1cc(CC(=O)O)n(C)c1C(=O)c1ccc(Cl)cc1 [zomepirac]
inactive: 1 nM -4.55% | 8.33 nM -6.14% | 100 nM -5.66% | 833.33 nM -0.27% | 10000 nM -0.22%
